CXXC DNA block – qHTS Fluorescence Polarization Assay for Inhibitors of MLL CXXC domain - DNA interaction | Histone-lysine N-methyltransferase 2A (Homo sapiens), Q03164 | MLL-CXXC / FITC-HOXA9 DNA fluorescence polarization | Potency, µM (highest dose often 115 µM), for the others: top-dose activity change, negative = inhibition, hits mostly inhibitors | 290,000 compounds, 0.037% hits; active = well fitted inhibition curve with a large enough effect in the polarisation, with a control signal flat, not every such curve was filed as active; inconclusive = small, poorly fitted or top-dose-only effect, or effect the other way, or a change in a side signal; inactive = no such curve, though single readings can be large or run the other way; the % refers to the polarisation; also: potency is read from the fitted curve at half-maximal effect
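Fluorescence polarization: 7 uM MLL-CXXC (stock) preincubated 5 min with compounds, then 50 nM fluorescein-HOX-A9 DNA (stock) added; 30 min ambient. Buffer 50 mM Tris-HCl pH 7.5, 50 mM NaCl, 1 mM DTT, 0.05% BSA.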
Menin MLL FP TR – qHTS Assay for Inhibitors Targeting the Menin-MLL Interaction in MLL Related Leukemias: Competition With Texas Red Labeled MLL-derived Mutant Peptide. Menin + Texas Red MLL mutant peptide, fluorescence polarization. Potency, µM (titrated, usually from 61.6 µM), inactives show top-dose FP activity change, negative = inhibition, most hits filed as inhibitors. 270,000 compounds, 0.23% hits. O00255; active = well fitted inhibition curve with a large enough effect in the polarisation, with a control signal flat, not every such curve was filed as active; inconclusive = small, poorly fitted or top-dose-only effect, or effect the other way, or a change in a side signal; inactive = no such curve, though single readings can be large or run the other way; the % refers to the polarisation; also: potency is read from the fitted curve at half-maximal effect; % of control where 0% means no effect
GoLoco inh red – qHTS Assay for Inhibitors of RGS12 GoLoco Motif Activity (Red Fluorophore) | Guanine nucleotide-binding protein G(i) subunit alpha-1 (Homo sapiens), P63096 | Gai1:RGS12 GoLoco peptide FP, rhodamine, 10 min | Potency, µM (doses to about 61.6 µM), for inactives: top-dose activity, negative = inhibition, most hits filed as inhibitors | 230,000 compounds, 0.44% hits | AID 880, 2007; active = well fitted inhibition curve with a large enough effect, not every such curve was filed as active; inactive = no such curve, though single readings can be large or run the other way; also: potency is read from the fitted curve at half-maximal effect; % is scaled to controls: 0 for no effect and ±100 for the full control effect; nearly all actives have a fitted effect of over 30% in size
Tb PFK block – qHTS Assay to Find Inhibitors of T. brucei phosphofructokinase; T. brucei PFK, ADP-Glo luminescence; AID 485367, 2010; 330,000 compounds, 0.17% hits; Potency, µM (highest dose often 57.5 µM), without a hit: at the highest dose activity, negative = inhibition, usual class: inhibitors; ATP-dependent 6-phosphofructokinase (Trypanosoma brucei brucei), O15648; active = well fitted inhibition curve with a large enough effect; inconclusive = small, poorly fitted or top-dose-only effect, or effect the other way;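 also: potency is read from the fitted curve at half-maximal effect; 0% = uninhibited 1x PFK enzyme wells and -100% = no-enzyme wells; nearly all actives have a fitted effect of over 60% in size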
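PFK 1.25 nM, F6P 0.5 mM, ATP 0.1 mM, 0.1 M TEA pH 8.0, 5 mM MgCl2, 0.01% Tween20, 0.1% BSA; 45 min RT. ADP-Glo readout. qHTS titration up to 57 uM; curves fitted, compounds curve-classed.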
Menin-MLL FL inh – qHTS Assay for Inhibitors Targeting the Menin-MLL Interaction in MLL Related Leukemias: Competition With Fluorescein Labeled MLL-derived Peptide. Fluorescence polarization, fluorescein-MLL peptide displacement from menin. FP activity change, % at 61.4 µM. 290,000 tested, under 10 active. AID 1766, 2009; active = well fitted curve in the direction sought with a large enough effect in the polarisation, not every such curve was filed as active; inconclusive = small, poorly fitted or top-dose-only effect, or effect the other way, or a change in a side signal; inactive = no such curve, though single readings can be large or run the other way; the % refers to the polarisation; also: % of control where 0% means no effect
Starred values were filed as active, the others as inactive; [ ] = another dose, or the depositor's remark. Compounds with a hit are over-represented: about 0.43% of the library has one in this group of screens.

For COc1ccc2c(c1)O[C@@H](c1cccc(C(F)(F)F)c1)[C@H](OC(=O)NCc1ccco1)C2=O the results were Menin MLL FP TR -15.6%, GoLoco inh red 0.2% and Menin-MLL FL inh -2.4.
Screening COc1ccccc1N1CCN(c2ccc3ccccc3n2)CC1 returned CXXC DNA block 18.8% and Tb PFK block -2.8%.
For COc1ccccc1N1CCN(c2ccc(-c3ccccc3)nn2)CC1 the results were CXXC DNA block 3.7%, Menin MLL FP TR inconclusive, GoLoco inh red 12.6µM*, Tb PFK block 1.0% and Menin-MLL FL inh inconclusive.
Screening CCCCCn1ccc(=N)cc1 returned CXXC DNA block -2.6%, Menin MLL FP TR -16.0%, GoLoco inh red 12.6µM*, Tb PFK block 4.5% and Menin-MLL FL inh 7.7.
`C[n+]1cnc(-c2ccccc2)cc1-c1ccccc1` gave CXXC DNA block 8.6%, Menin MLL FP TR -7.8%, GoLoco inh red 14.1µM*, Tb PFK block -7.3% and Menin-MLL FL inh 0.3.
`Cc1noc(C)c1-c1ccc2ncnc(NCc3ccco3)c2c1` gave Menin MLL FP TR -9.2% and Menin-MLL FL inh 3.2.
CCCCC(=O)O[C@]1(C(=O)CO)CCC2C3CCC4=CC(=O)CCC4(C)C3C(O)CC21C (some centres not stated) was read as CXXC DNA block 7.9%, Menin MLL FP TR 1.8% and Menin-MLL FL inh -0.5.
For COc1ccc(NC(=O)/C(C#N)=C/c2ccc(OCc3ccccc3F)cc2)cc1 the results were CXXC DNA block 5.7%, Menin MLL FP TR 17.8µM*, GoLoco inh red -2.2%, Tb PFK block 0.1% and Menin-MLL FL inh 9.6.
Screening COc1ccc2nc(NC(=O)c3ccc(-c4cccc([N+](=O)[O-])c4)o3)sc2c1 returned CXXC DNA block -21.8%, Menin MLL FP TR inconclusive, GoLoco inh red 2.24µM*, Tb PFK block 5.7% and Menin-MLL FL inh -0.9.
Screening CCCCOc1ccc(-c2c(C#N)c(N)nc(SCC(N)=O)c2C#N)cc1 returned CXXC DNA block -5.9%, Menin MLL FP TR 12.6µM*, GoLoco inh red 20.5%, Tb PFK block 7.3% and Menin-MLL FL inh 2.0.
`Cc1cc(C)c(S(=O)(=O)NCCn2c(C)cc3ccccc32)c(C)c1` gave CXXC DNA block 8.3%, Menin MLL FP TR inconclusive, GoLoco inh red 11.5%, Tb PFK block 0.6% and Menin-MLL FL inh -20.4.
For CCCC(=O)OCCNc1cc(Sc2nc3ccccc3[nH]2)c2nonc2c1[N+](=O)[O-] the results were CXXC DNA block 6.4%, Menin MLL FP TR 11.1%, GoLoco inh red -11.4%, Tb PFK block 21.3µM* and Menin-MLL FL inh 12.0.
Screening O=C1C(Cl)=C(NC2CCc3ccccc32)C(=O)c2ncccc21 (configuration not stated) returned Menin MLL FP TR inconclusive, GoLoco inh red -7.3% and Menin-MLL FL inh 0.2.
For O=C1OCC2OC(O)C(O)C(O)C2OC(=O)c2cc(O)c(O)c(O)c2-c2c(O)c(O)c3oc(=O)c4c(c(O)c(O)c5oc(=O)c2c3c54)-c2c1cc(O)c(O)c2O (configuration not stated) the results were CXXC DNA block inconclusive, GoLoco inh red -45.4%, Tb PFK block 0.953µM* and Menin-MLL FL inh 1.2.

Assay outcomes from PubChem.
